Bioassay records deposited in PubChem BioAssay by National Center for Advancing Translational Sciences (NCATS).
TRHR ag: activates the human TRH receptor. P34981. activation, % at 2 µM. TRHR cells, calcium flux fluo-8, FDSS agonist mode. hit rate 0.18% among 360,000; also: 0% is about no effect
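TRHR-expressing cells, plated overnight in medium with 10% serum, were loaded with fluo-8 calcium dye at room temperature. After a 10 s baseline, library compound was pin-added and calcium release was recorded kinetically (ex 480/em 530) as agonist response.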
D1 antag: human D1 dopamine receptor antagonism; P21728; hit rate 3.2% among 360,000; AID 504652; HEK293 TREx D1 cells, calcium flux, dopamine EC80; active compounds read low; activity change, negative = inhibition, % at 10 µM; in the data active = activity change below about -30%; also: % is scaled to controls: 0 for no effect and ±100 for the full control effect
Target sequence (P21728 whole entry, looked up): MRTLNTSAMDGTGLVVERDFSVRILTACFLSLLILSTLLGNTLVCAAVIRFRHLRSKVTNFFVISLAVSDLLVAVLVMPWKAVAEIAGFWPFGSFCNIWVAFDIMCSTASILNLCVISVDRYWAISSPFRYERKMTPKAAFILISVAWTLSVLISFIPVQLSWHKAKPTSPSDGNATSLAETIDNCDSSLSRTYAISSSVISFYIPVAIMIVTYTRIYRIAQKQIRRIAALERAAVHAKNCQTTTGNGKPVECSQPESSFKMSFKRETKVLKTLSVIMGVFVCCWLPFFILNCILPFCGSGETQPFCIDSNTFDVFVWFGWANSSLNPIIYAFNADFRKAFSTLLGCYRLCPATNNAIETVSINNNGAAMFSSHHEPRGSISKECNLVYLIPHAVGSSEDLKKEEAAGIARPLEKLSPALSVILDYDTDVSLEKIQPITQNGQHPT
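Using tetracycline-induced force-coupled D1 Hek293 cells and a calcium dye, signals were followed for 180 s after compound, then for 180 s after EC80 dopamine, to detect inhibitors.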
GRP78 ERSR act: induces the endoplasmic reticulum stress response in human glioma cells; U87-MG GRP78 promoter luciferase reporter, 16 h; Potency, µM, without a hit: top-dose activation, usual class: activators; hit rate 0.02% among 420,000; AID 602332; active = well fitted activation curve with a large enough effect; also: potency is read from the fitted curve at half-maximal effect; series mostly up to about 76 µM; % of control where 0% means no effect; nearly all actives have a fitted effect of over 35% in size
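ERSR induction read as luciferase luminescence (Bright-Glo, 10 min at room temperature) in stably transfected human U87-MG glioma cells exposed to compounds for 16 h, using GRP78 as sensor.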
D1 PAM: enhances dopamine response at the human D1 receptor. P21728. HEK293 TREx D1 cells, calcium flux, dopamine EC20 potentiation. potentiation, % at 10 µM. hit rate 0.036% among 360,000. AID 504651; in the data active = potentiation above about 30%; also: 0% is about no effect
D1 ag: activates the human D1 dopamine receptor; P21728; HEK293 T-REx D1 cells, calcium flux, agonist mode; activation, % at 2 µM; hit rate 1% among 360,000; also: 0% is about no effect
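Inducible HEK293 T-REx D1 cells, force-coupled to calcium signalling, were plated at 4000 cells/well with tetracycline and held overnight at 30 C. After no-wash calcium dye loading, compound-evoked calcium rise over 180 s flagged agonists.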
TRHR enhancer: allosteric enhancers of human TRH receptor; TRHR cells, fluo-8 calcium fluorescence, EC20 TRH enhancement; enhancement, % at 2 µM; AID 493056; hit rate 0.66% among 360,000; P34981; in the data active = enhancement above about 30%; also: 0% is about no effect
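Enhancer read-out: after compound pinning and an initial kinetic agonist-mode read, an EC20 of TRH (10 nM final) was injected and fluo-8 calcium signal (Ex 480/Em 530) followed at 1 s/cycle for 100 cycles in TRHR-expressing cells.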
Starred values were filed as active, the others as inactive; / = no result shown. Most compounds without a hit are left out; they make up all but 4% or so of the library. Rule as the data show it, unless noted: active = activation above about 30%; inactive = the rest.

SMILES	TRHR ag	D1 antag	GRP78 ERSR act	D1 PAM	D1 ag	TRHR enhancer
O=c1[nH]c(=O)n(Cl)c(=O)n1Cl	/	/	-1%	/	/	/
CC[C@H](O)C(C[C@H](C)N(C)C)(c1ccccc1)c1ccccc1	/	/	-5%	/	/	/
O=c1cccc2n1CC1CC2CN2CCCCC12 (stereo not given)	/	/	0%	/	/	/
C=CCC1=C(C)C(OC(=O)C2C(C=C(C)C)C2(C)C)CC1=O (stereo not given)	/	/	-3%	/	/	/
CN1CC[C@@]2(CCCN(C(=O)Oc3ccccc3)C2)C1	/	/	-5%	/	/	/
COC(=O)C1=C(c2ccc(F)cc2OCc2ccccc2)C[C@@H]2CC[C@H]1N2C(=O)NCCc1ccc(F)cc1	1	-32*	-3%	-6	5	-4
O=P1(Oc2ccccc2)CC=CC(COCc2ccccc2)O1 (stereo not given)	/	/	-4%	/	/	/
FC(F)(F)c1ccc2c(c1)nnn2C1CCN(Cc2nnnn2Cc2ccccc2)CC1	1	-42*	-1%	-6	3	0
Cc1[nH]c2ccc(OC(F)(F)F)cc2c1CCNCc1cccc([N+](=O)[O-])c1	5	-8	-8%	-7	25	12
CCOc1cc2c(cc1OCC)-n1cccc1C(c1ccc(OC)c(O)c1)NC2 (stereo not given)	-1	-23	-2%	-2	96*	3
NCCc1c[nH]c2ccccc12	0	3	1%	0	-1	1
CCN1C[C@@]2(COC)[C@H]3[C@@H](OC)[C@H]4C1[C@@]3([C@H](OC)C[C@@H]2O)[C@H]1C[C@@]2(O)[C@@H](OC(=O)c3ccccc3)[C@@H]1[C@@]4(OC(C)=O)[C@H](O)[C@@H]2OC	/	/	-2%	/	/	/
CN1CCc2nc(SCc3ccccc3Br)c(C#N)cc2C1	2	-35*	4%	-1	2	-3
Nc1ccc(CC2=NCCN2)cc1	/	/	-5%	/	/	/
COc1cc(CC(C)N)c(OC)cc1C (stereo not given)	/	/	4%	/	/	/
CC(Cc1ccc(O)cc1)NCC(O)c1cc(O)cc(O)c1 (stereo not given)	0	-31*	-2%	/	/	-5
COC[C@]12CN(C=O)C3C4C(OC)C1[C@@]3(C1CC3(O)C(OC)C(O)C4(OC(C)=O)C1C3OC(=O)c1ccccc1)[C@@H](OC)CC2O (stereo not given in full)	/	/	-2%	/	/	/
CN1C(=O)C(=Cc2ccc(N3CCCCC3)o2)C(=O)N(C)C1=S	0	-7	5%	3	85*	2
CC(C)[C@H]1C(=O)O[C@H](C(C)C)C(=O)N(C)[C@@H](C(C)C)C(=O)O[C@H](C(C)C)C(=O)N(C)[C@@H](C(C)C)C(=O)O[C@H](C(C)C)C(=O)N1C	3	-33*	-1%	-3	53*	-10
C=CCC1(O)CCC2C3CCC4=CC(=O)CCC4=C3C=CC21C (stereo not given)	/	/	-4%	/	/	/
COc1ccc2c(c1)C13CCCCC1C(C2)N(C)CC3 (stereo not given)	/	/	-2%	/	/	/
FCCN(CCF)c1cccc(Cl)c1	-1	-34*	-7%	4	0	5
CCN(CC)c1ccc(/C=C2\C(=O)NC(=S)N(C)C2=O)o1	29	0	4%	-5	65*	-6
ClCCN(CCCl)c1ccc(/C=C/c2ccnc3ccccc23)cc1	/	/	3%	/	/	/
O=C(N/N=C/c1c(O)n(CCc2ccccc2)c(=O)[nH]c1=O)c1ccncc1	1	-37*	3%	2	-1	4
COc1ccccc1N1CCN(Cc2ccccc2Cl)CC1	-1	11	1%	-3	2	0
CN1C[C@@H](C(=O)N[C@@]2(C)O[C@]3(O)C4CCCN4C(=O)[C@@H](Cc4ccccc4)N3C2=O)C=C2c3cccc4[nH]cc(c34)C[C@@H]21 (stereo not given in full)	/	/	-2%	/	/	/
CCC(=NCCc1c[nH]c2ccccc12)c1c(O)n(C)c(=O)n(C)c1=O	0	-31*	2%	-4	11	-2
